Test [1] is described as follows: growth inhibition of DIPG glioma cells, dose response, cell-based, SU-DIPG-XVII, MIPE5.0, CellTiter-Glo, qHTS (AID 1347060).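 For AC50: cells exposed to compound for 48 hours before viability readout.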 The settings on record: SU-DIPG-XVII viability, CellTiter-Glo ATP luminescence. Background: In ATP-based viability assays light output follows the ATP content of the culture.
The nature of test [2]: growth inhibition of DIPG glioma cells, dose response, cell-based, SU-DIPG-XIII, MIPE4.0, CellTiter-Glo, qHTS (AID 1347061; cut-off not given, nearly all actives have AC50 up to about 37 µM;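 note: cells exposed to compound for 48 hours before readout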). The note with it: SU-DIPG-XIII viability, CellTiter-Glo ATP luminescence.
Test [3] in a line: growth inhibition of DIPG glioma cells, dose response, cell-based, JHH-DIPG-1, MIPE4.0, CellTiter-Glo, qHTS (AID 1347062; cut-off not given, nearly all actives have AC50 up to about 27 µM;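 for AC50: cells exposed to compound for two days before readout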). The settings on record: JHH-DIPG-1 viability, CellTiter-Glo ATP luminescence.
The nature of test [4]: growth inhibition of DIPG glioma cells, dose response, cell-based, SU-DIPG-XIII, MIPE5.0, CellTiter-Glo, qHTS (AID 1347064; cut-off not given, nearly all actives have AC50 up to about 23 µM;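 for AC50: cells exposed to compound for 48 hours before the viability read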). The note with it: SU-DIPG-XIII viability, CellTiter-Glo ATP luminescence.
The nature of test [5]: viability loss in pontine glioma line – cell-based, SU-DIPG-XXV, MIPE5.0, CellTiter-Glo, qHTS, dose response (AID 1347065).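 Note: cells exposed to compound for 48 hours before ATP readout.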 The note with it: CellTiter-Glo ATP luminescence.
A short description of test [6]: SU-DIPG-VI glioma cell viability, MIPE4.0 library, CellTiter-Glo luminescence, qHTS (AID 1347066; cut-off not given, nearly all actives have AC50 up to about 30 µM;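 note: cells exposed to compound for 48 hours before readout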). The note with it: CellTiter-Glo ATP luminescence.
Test [7] is described as follows: JHH-DIPG-1 glioma cell viability, MIPE5.0 library, CellTiter-Glo luminescence, qHTS (AID 1347067).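 Note: cells exposed to compound for 48 hours before readout.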 The note with it: JHH-DIPG-1 glioma viability, CellTiter-Glo ATP luminescence.
Test [8] in a line: modifiers of HSF1 nuclear foci, imaging, Selleck Cancer Library (AID 1347162; in the data active = plate-normalised HSF1 focus index below about 0.46). The settings on record: human cells, at 10 µM; SSMD: measured here: HSF1 foci SSMD mean; cell count: measured here: cell number; plate-normalised HSF1 focus index: stronger effect = lower value.
A short description of test [9]: growth inhibition of DIPG glioma cells, dose response, cell-based, SU-DIPG-IV, MIPE4.0, CellTiter-Glo, qHTS (AID 1347063; cut-off not given, nearly all actives have AC50 up to about 30 µM;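 note: compound exposure lasted 48 hours before the viability readout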). The settings on record: SU-DIPG-IV viability, CellTiter-Glo ATP luminescence.
A short description of test [10]: SU-DIPG-XXV glioma cell viability, MIPE5.0 library, qHTS (AID 1347068; cut-off not given, nearly all actives have IC50 up to about 30 µM;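 for IC50: cells exposed to compound for 48 hours before viability readout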).
The nature of test [11]: sensitizers of A549 cells to miR-34 induction, primary screen, imaging, A549 dox-inducible miR-34, nuclei and caspase counts (AID 1347080;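 active = compounds whose cell count with miR-34 switched on is under 0.7 times the count with it off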). The note with it: A549 miR-34 inducible, Hoechst nuclei count, 48 h.
Test [12] is described as follows: survival rescue of mitochondrial mutant cells in low glucose, primary screen, MELAS cybrids, Rieske KO mouse fibroblasts, CellTiter-Glo (AID 1508586;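 active = mean z-score across replicates of 1.96 or higher in either the MELAS or the Rieske mutant cell line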;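 note: z relative to plate mean and SD of compound and empty wells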).
Test [13] can be described thus: LFS_MB_P medulloblastoma growth inhibition, cell-based, chromothripsis tumors, cisplatin or BGB combos (AID 1671449; in the data active = inhibition above about 80%;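 note: cells exposed for 96 hours; 0% = vehicle DMSO and 100% = killing by high DMSO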). The note with it: LFS_MB_P medulloblastoma cells.
Test [14] is described as follows: HDN33 neuroblastoma growth inhibition, cell-based, chromothripsis tumors, cisplatin or BGB combos (AID 1671450; in the data active = inhibition above about 80%;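 note: cells exposed to compound for four days; 0% = vehicle DMSO and 100% = cell killing by high DMSO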). The note with it: HDN33 neuroblastoma cells, stronger effect = higher value.
Test [15] can be described thus: ICB984 medulloblastoma cell growth inhibition, synergistic combos for chromothripsis tumors, cisplatin or BGB combos (AID 1671451; call rule not given here;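 note: cells exposed for 96 hours before readout; 0% = vehicle DMSO and 100% = killing by high DMSO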). The note with it: ICB984 medulloblastoma cells, drug combinations, stronger effect = higher value.
The nature of test [16]: HTB85 osteosarcoma cell growth inhibition, synergistic combos for chromothripsis tumors, BGB or cisplatin IC20 combos (AID 1671453; in the data active = inhibition above about 80%;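 note: cells exposed for 96 hours before readout; 0% = vehicle DMSO and 100% = high DMSO killing control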). The settings on record: HTB85 osteosarcoma cells, drug combinations, stronger effect = higher value.
Test [17] is described as follows: MDA-MB-436 breast carcinoma cell growth inhibition, synergistic combos for chromothripsis tumors, BGB or cisplatin combos (AID 1671458; call rule not given here;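 note: cells exposed for 96 hours; 0% = vehicle DMSO and 100% = killing by high DMSO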). The note with it: MDA-MB-436 breast carcinoma growth inhibition, drug combinations, stronger effect = higher value.
A short description of test [18]: growth inhibition of BT084 medulloblastoma cells, cell-based, ICGC_MB145, cisplatin and BGB IC40 combos (AID 1671461; in the data active = inhibition above about 80%;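 note: cells exposed to drugs for 96 hours; 0% = vehicle DMSO and 100% = high DMSO full killing control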). The note with it: drug combinations, stronger effect = higher value.
Test [19] can be described thus: growth inhibition of RCMB18 medulloblastoma cells, cell-based, cisplatin and BGB IC40 combos (AID 1671462; in the data active = inhibition above about 80%;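 note: cells exposed to compound for four days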). The note with it: stronger effect = higher value.

Values joined by “and” are separate entries in the source; they are usually repeats but may differ in a detail not shown here. Identical values can stand only once. Records with an inconclusive call do not appear. Active and inactive are the calls of the source. Unless noted, no cut-off is given here; in the data, nearly all actives have AC50 up to about 26 µM.

As to `C[C@]12CC[C@H](O)CC1=CC[C@@H]1[C@@H]2CC[C@]2(C)C(c3cccnc3)=CC[C@@H]12`, the result in [1], in test [2], in test [3], in test [4], in test [5] and in test [6] was inactive. Further, the result in test [7] was inactive. In test [8], the SSMD is 1.68. In test [8], this compound had a cell count of 7310. Also, the plate-normalised HSF1 focus index in [8] is 1.06 (inactive).
As a reminder, the AC50 is the concentration giving half of the maximal activity seen. In general, inhibition refers to the drop in the measured response relative to a control, in per cent. Regarding `CN1CCc2c(c3ccccc3n2Cc2ccc(C(=O)NO)cc2)C1`, the concentration at half-maximal activity (AC50) in test [1] is 23.5 µM (active); in [3], 23.5 µM (active); in test [9], 20.9 µM (active); in test [7] it was 20.9 µM (active). The result in test [2] and in [10] was inactive. The fold change in [11] (stronger effect = lower value, cell number ratio, induced over uninduced) is 0.909 (inactive) and 0.928 (inactive); in test [11] (measured here: relative caspase fold change +Dox/-Dox), 0.692 and 0.727. The cell count in test [11] (measured here: total cells with miR-34 induction, stronger effect = lower value) was 8690 and 9370; in test [11] (measured here: total cells without miR-34 induction), 9560 and 10100. Further, the z-score in [12] (MELAS cybrid survival, CellTiter-Glo 48 h, stronger effect = higher value) was -0.421 (inactive) and -0.386 (inactive); in test [12] (Rieske KO mouse fibroblast survival, CellTiter-Glo 72 h), 1.15 and -0.701. Further, the inhibition in test [13] (at 0.5 µM, stronger effect = higher value) was -24.1% (inactive) and -14.7% (inactive); in [13] (measured here: combination with BGB IC20, at 0.005 µM) it was -28.6% and -21.3%; in test [13] (measured here: combination with BGB IC40, at 0.005 µM), -40.9% and -27%; in test [13] (measured here: combination with BGB IC40, at 0.05 µM), -19.2% and -45.3%; in [13] (measured here: combination with cisplatin, at 0.5 µM, stronger effect = higher value), -23.9% and 9.39%; in [13] (measured here: combination with cisplatin, at 5 µM, stronger effect = higher value), -11.8% and 7.46%. Besides, the inhibition in test [14] (BGB combo, at 5 µM) is 2.45% and 27.4%; in [14] (at 0.5 µM), 4.53% (inactive) and -0.32% (inactive); in test [14] (cisplatin combo, at 5 µM) it was 19.6% and 28.9%; in test [14] (measured here: with BGB IC20 combination, at 0.5 µM) it was -5.55% and 4.06%; in [14] (measured here: with cisplatin IC20 combination, at 0.5 µM) it was 15% and 5.2%; in [14] (single agent, at 5 µM) it was 25.9% and 54.8%. Further, the inhibition was 22.3% and -11.7% in [15] (BGB IC20 combo, at 0.005 µM); -10.2% and -27.7% in test [15] (BGB IC40 combo, at 0.005 µM); -9.66% and -9.28% in test [15] (BGB IC40 combo, at 0.05 µM); -11.2% (inactive) and -22.9% (inactive) in [15] (at 0.5 µM); -15.3% and -13.2% in [15] (cisplatin combo, at 0.05 µM); -16.4% and -10.9% in test [15] (cisplatin combo, at 0.5 µM). Also, the inhibition was -14% and -10.1% in test [15] (cisplatin combo, at 5 µM); -11.5% and -12.4% in test [15] (measured here: 5 uM single agent, at 5 µM); 0.33% (inactive) and -0.18% (inactive) in test [16] (at 0.5 µM); 0.483% and -9.65% in [16] (measured here: with BGB IC20, at 0.5 µM); 26.3% and 10.4% in test [16] (measured here: with BGB IC20, at 5 µM); -3.56% and 12.2% in [16] (measured here: with cisplatin IC20, at 0.5 µM). The inhibition in [16] (measured here: with cisplatin IC20, at 5 µM) was 24.2% and 27.5%; in test [16] (single agent, at 5 µM), 18.4% and 13.9%; in test [17] (at 0.5 µM), -13.8% (inactive) and -2.54% (inactive); in [17] (measured here: BGB combination, at 0.5 µM) it was -10.6% and -7.29%; in [17] (measured here: BGB combination, at 5 µM), -5.66% and 0.993%; in [17] (measured here: cisplatin combination, at 0.5 µM) it was -25.1% and 2.46%. For the same compound, the inhibition in [17] (measured here: cisplatin combination, at 5 µM) is -15.3% and 18.8%; in test [18] (at 0.5 µM) it was 2.15% (inactive) and 0.779% (inactive); in [18] (cisplatin combination, at 0.5 µM) it was 8.01% and -20.4%; in test [18] (cisplatin combination, at 5 µM) it was -145% and 19.9%; in [18] (measured here: BGB IC40 combination 0.05 uM, at 0.05 µM) it was -20.5% and 21.4%; in [18] (single agent, at 5 µM) it was 2.48% and 3.3%. Moreover, the inhibition in [19] (at 0.5 µM) is -9.94% (inactive) and 3.3% (inactive); in test [19] (cisplatin combo, at 5 µM), 1.27% and 18.1%; in test [19] (measured here: BGB IC40 combination, at 0.05 µM), -31.8% and 8.24%; in test [19] (measured here: combination with cisplatin, at 0.5 µM) it was -21.5% and 43%; in [19] (single agent, at 5 µM), 12.1% and 14.4%.
As a reminder, the IC50 is the concentration at which inhibition is half-maximal. In the case of `O=C(Nc1ncc(-c2cc(C(F)F)nn2-c2c(Cl)cccc2Cl)s1)C1CC1`, the AC50 in [1] was 0.833 µM (active); in test [2], 13.2 µM (active); in test [3], 0.662 µM (active); in test [4], 2.35 µM (active); in test [5], 1.05 µM (active); in [6] it was 5.26 µM (active). In addition, the AC50 in test [7] was 1.32 µM (active). Also, the 50% inhibitory concentration (IC50) in [10] is 1.18 µM (active).
Take `CC(C)(N)C(=O)N[C@H](COCc1ccccc1)C(=O)N1CCC2(CC1)CN(S(C)(=O)=O)c1ccccc12`: the call in [1], in [2], in test [3], in [4], in test [5] and in test [6] was inactive. The call in test [7] and in test [10] was inactive.
